We go through 97 compounds from PubChem BioAssay AID686970 (National Center for Advancing Translational Sciences (NCATS), 2013).

Out of some 360,000 compounds screened, about 6,000 (1.7%) were called active. Where a call stands in place of a potency, no number is given. Inconclusive results (about 8%) are left out. The sample holds actives, similar compounds and a random draw of the others, so the mix is not that of the screen. Calls follow the shape of the dose curve; as a rule, active = well fitted cell-killing curve with a large enough effect; inconclusive = small, poorly fitted or top-dose-only effect, or effect the other way; inactive = flat fitted curve, though single readings scatter.
Potency is read from the fitted curve at half-maximal effect.

The nature of this experiment: qHTS for induction of synthetic lethality in tumor cells producing 2HG: qHTS for the HT-1080-NT fibrosarcoma cell line.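 Also: NT is the 2HG producing partner of a matched IDH1 knockdown line; nearly all actives have a fitted effect of over 55% in size.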 The following applies: HT-1080-NT fibrosarcoma viability, CellTiter-Glo ATP luminescence, 48 h; series mostly up to 46.1 µM. An outline of the steps:
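750 cells/well, RPMI + 5% FBS; 2 h settle, compound pin-transfer, 48 h at 37 degrees C. CellTiter-Glo 10 min RT, luminescence. Normalized to DMSO and media-only wells.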
As to `OC(c1ccccc1)c1nc(/C=C/c2ccc(C(F)(F)F)cc2)cs1` (configuration not stated), the Potency entry was “inactive”.
For the compound `Cc1cc(C)cc(NS(=O)(=O)c2ccc(Oc3ncc(C(F)(F)F)cc3Cl)cc2)c1`, the Potency is 23.1 µM (active).
As for `CC(C)Nc1ncnc2c1ncn2[C@H]1CN(Cc2ccncc2)C[C@@H](CO)O1`, the entry is “inactive”; as for `Cc1cc(C)cc(NS(=O)(=O)Cc2ccccc2)c1`, “inactive”.
For the compound `Cc1sc2ccccc2c1CNC[C@H]1O[C@@H](n2ccc(=O)[nH]c2=O)[C@H](O)[C@@H]1O`, the Potency entry is “inactive”.
The result for `COc1ccc(CS(=O)/C(Cl)=C(/Cl)C(=O)Nc2ccc(OC)nc2)cc1` (configuration not stated) reads 1.3 µM (active); that for `Cc1ccc(S(=O)(=O)N2CCN(c3ncnc4ccccc34)CC2)cc1`, “inactive”; that for `CCc1nc2c(OCc3ccc(Cl)cc3Cl)cccn2c1N(C)C(=O)C(C)C`, 16.4 µM (active).
For `Cc1ccc(S(=O)(=O)N2CCOCC2)cc1NC(=O)c1ccncc1`, the Potency entry was “inactive”.
Turning to `O=C(COC(=O)c1ccc([N+](=O)[O-])cc1Cl)NC(=O)c1ccccc1`, the Potency entry is “inactive”.
As for `Oc1c(Cl)cc(Cl)c(Cl)c1Cc1c(O)c(Cl)cc(Cl)c1Cl`, the figure is 5.8 µM (active).
In the case of `O=C(O)C1=C(C(=O)O)C2CCC1C2`, the Potency entry is “inactive”.
The result for `COc1ccc2nc(/N=C(\N)NC(=O)Nc3ccccc3)nc(C)c2c1` reads “inactive”; that for `O=C(COC(=O)c1ccc(S(=O)(=O)N2CCCCCC2)cc1)Nc1ccccc1C(F)(F)F`, “inactive”; that for `O=S(=O)(O)c1nc2ccccc2n1Cc1ccc(Cl)cc1Cl`, “inactive”.
The result for `CCCCCn1c(=O)[nH]c2cc(C(=O)NCCCN3CCCCC3C)ccc2c1=O` (configuration not stated) reads 23.1 µM (active); that for `C[C@@H]1CN([C@@H](C)CO)C(=O)c2cc(Br)cnc2O[C@H]1CN(C)Cc1ccc(-c2ccccc2)cc1`, “inactive”; that for `CCn1cc(CN2CCC(C(=O)Nc3cccc(-c4cccc(Cl)c4)c3)CC2)cn1`, 14.6 µM (active).
As for `COc1ccc(Nc2cc(Sc3ccc(OC)cc3)ncn2)cc1`, the entry is “inactive”; as for `COc1ccccc1-n1c(SCC(=O)Nc2ccc(Cl)cc2)nc(O)c(Cc2ccccc2)c1=O`, “inactive”.
For the compound `CCOc1ccc2[nH]c(=S)sc2c1`, the Potency result was “inactive”.
As for `COCC(C)NC(=O)COc1nncc2ccccc12` (configuration not stated), the entry is “inactive”; as for `COc1ccc(C(O)C(O)(C(=O)OC(C)C)c2ccc(C)cc2)cc1` (configuration not stated), “inactive”; as for `CS(=O)(=O)N(CC(O)Cn1c2ccccc2c2ccccc21)c1cccc2ccccc12` (configuration not stated), 18.4 µM (active).
As for `Cc1cccc(C)c1NC(=O)CN1CCN(c2ccc(F)cc2)CC1`, the entry is “inactive”.
For `CCN(CC)CCNc1ccc(Cl)cc1[N+](=O)[O-]`, the Potency result was “inactive”.
As to `Cc1cc(C)n(-c2nc(C(F)(F)F)nc3ccccc23)n1`, the Potency entry is “inactive”.
As for `COc1ccc(COC[C@H](CC(C)C)N2CCN(C(=O)c3cccc(C(F)(F)F)c3)CCC2=O)cc1`, the entry is “inactive”.
The result for `Cc1cccc(CNC(=O)c2sc(=O)n(Cc3ccccc3C)c2C)c1` reads “inactive”.
Take `COc1cc2nc(N3CCCN(C)CC3)nc(NC(C)C)c2cc1OC`: the Potency result was “inactive”.
The result for `CCC(C)CN1C(=O)CSCC1(C)C(=O)NCc1ccccc1` (configuration not stated) reads “inactive”; that for `CCC(C)Sc1nc2c(c(=O)[nH]c(=O)n2C)n1CC(O)COc1cccc2ccccc12` (configuration not stated), “inactive”; that for `Cc1cccc(C)c1NC(=O)C(Cl)C(=O)c1ccccc1` (configuration not stated), 16.4 µM (active).
The result for `O=C(c1cc(-c2ccc(O)cc2)on1)N1CCCc2ccccc21` reads “inactive”; that for `O=C(Nc1nnc(S(=O)(=O)N2CCOCC2)s1)c1cccc(Br)c1`, “inactive”; that for `COc1ccc(C(=O)C2CCCN(Cc3cccn3-c3ccccn3)C2)c(C)c1` (configuration not stated), 8.2 µM (active).
As for `O=S1(=O)CC(N2CCN(CCO)CC2)CN1C1CCCC1` (configuration not stated), the entry is “inactive”; as for `COc1ccc(CCCc2nnc(SCc3nc4ccccc4c(=O)[nH]3)n2C)cc1`, “inactive”.
With `CC(C)(O)C1=C[N+](=O)CC=C1`, the Potency entry is “inactive”.
The result for `CC(=O)OC[C@@H]1CN(Cc2ccccc2)C[C@H](n2cnc3c(NCc4ccco4)ncnc32)O1` reads “inactive”; that for `COC(=O)c1sc(-c2ccc(C(C)(C)C)cc2)cc1NC(=O)/C=C/C(=O)O`, 11.6 µM (active).
The result for `O=C(O)C(=Cc1ccc([N+](=O)[O-])cc1)CCc1ccccc1` reads “inactive”; that for `Cc1ccccc1CN1C(=O)CSCC1(C)C(=O)Nc1c(C)cccc1C` (configuration not stated), “inactive”; that for `CCc1ccc(C(CNc2nc(C(F)(F)F)nc3ccccc23)N(C)C)cc1` (configuration not stated), 23.1 µM (active).
The result for `CC(C)CCC(=O)Nc1cc(S(=O)(=O)N2CCOCC2)ccc1N1CCCC1` reads “inactive”.
Turning to `COc1ccc(C(C)C)cc1-c1ccc2nncn2c1`, the Potency result is “inactive”.
`CC(OC(=O)c1ccc(NC(=O)CC#N)cc1)C(=O)Nc1ccc(S(=O)(=O)N2CCCC2)cc1` (configuration not stated): the Potency entry is “inactive”.
Take `COc1ncnc2c1ncn2CCCNCCN1CCOCC1`: the Potency result is “inactive”.
The result for `CCOC(=O)[C@]12CCCC=C1N(CCC1=CCCCC1)C(=O)[C@H](CC(=O)N1CCSCC1)C2` reads “inactive”; that for `O=C(NCCc1ccccc1)c1cccc(NC(=O)c2ccccc2)c1`, “inactive”.
The result for `CC1(C(=O)NS(=O)(=O)c2ccc(C#N)cc2)CCN1C(=O)c1ccc(C2CCCCC2)cc1` (configuration not stated) reads “inactive”; that for `O=c1c2ccccc2ncn1/N=C/c1ccccc1`, “inactive”.
For the compound `O=C(Nc1cccc(-c2cscn2)c1)C1CCN(Cc2ccsc2)CC1`, the Potency entry was “inactive”.
The result for `CCOC(=O)N1CCN(S(=O)(=O)c2ccc(Br)cc2)CC1` reads “inactive”; that for `COc1ccccc1-c1cc2nc(NCc3cccc(Cl)c3)ccn2n1`, “inactive”.
In the case of `O=C(Nc1ccccc1)c1ccccc1Br`, the Potency entry was “inactive”.
As for `O=C1NC[C@H](CCCCN2C[C@H](Cc3ccc(O)cc3)N(CC3CCCCC3)C(=O)C2=O)N(CCc2ccccc2)C1=O`, the Potency entry was “inactive”.
In the case of `COC(=O)[C@]12CCCCC=C1N(Cc1cccc3ccccc13)C(=O)[C@H](CC(=O)N1CCOCC1)C2`, the Potency result was “inactive”.
Turning to `O=C(C=CC(=O)Nc1ccc(F)cc1F)Nc1ccc(F)cc1F`, the Potency entry is “inactive”.
As to `O=C(NC(c1ccc(-c2ccccc2)cc1)c1cnccn1)C1CCN(CCOc2ccc(Cl)cc2Cl)CC1` (configuration not stated), the Potency was 20.6 µM (active).
Consider `COc1cc(C2C(C#N)=C(N)Oc3n[nH]c(-c4ccccn4)c32)cc(OC)c1OC` (configuration not stated), for which the Potency entry was “inactive”.
The result for `CCCCCCCCn1c2c(c(=N)c3c1CCC3)CCCC2` reads 16.4 µM (active); that for `CC1=CC(C)(C)NC(=S)N1NC(=O)c1ccccc1Cl`, “inactive”.
Turning to `COCCCNC(=O)c1cccc2c(-c3ccc(O)c(OC)c3)coc12`, the Potency result was “inactive”.
`C[N+](C)(C)CCNC(=O)c1c[nH]c2ccccc12`: the Potency result was “inactive”.
The result for `Cc1ccc(S(=O)(=O)N2CCC(=O)N([C@H](COCc3ccccc3)C(C)C)CC2)cc1` reads “inactive”; that for `CN(Cc1ccccc1)C(=O)CCC1CCN(C(=O)c2ccco2)CC1`, “inactive”; that for `COc1ccc(CC(N)c2csc(NC(=O)Cc3ccccc3)n2)cc1` (configuration not stated), 23.1 µM (active).
Turning to `COc1cc(C(=O)N(C)Cc2cccc(OC)c2OC)ccc1OCC(=O)Nc1cccc(C(F)(F)F)c1`, the Potency is 8.2 µM (active).
With `O=C(NC1CCCC1)C1c2ccccc2OCC(=O)N1Cc1ccccc1` (configuration not stated), the Potency entry was “inactive”.
As for `O=C(COC(=O)c1cccc(Cl)c1Cl)NC1CCCCCC1`, the entry is “inactive”.
With `Cc1ccc(Oc2ccc3c(c2)C(=O)N(c2cccc4cccnc24)C3=O)cc1`, the Potency result is “inactive”.
Turning to `CNC(=O)C[C@H]1C(=O)N(Cc2ccccc2)C[C@@H]1CSC`, the Potency result was “inactive”.
The result for `COCCCNC(=O)c1ccc(-c2c(C)noc2C)c2ccoc12` reads “inactive”; that for `COc1cc2ccc(C(C)=O)c(O)c2cc1OC`, “inactive”; that for `CCCNC(=O)C1(C)CCN(Cc2ccc(Cl)c(Cl)c2)C1` (configuration not stated), “inactive”.
As for `O=C(Nc1ccc(Cl)cc1)c1csc([C@@H]2O[C@H](CO)[C@H](O)[C@H](O)[C@H]2O)n1`, the entry is “inactive”; as for `Cc1ccc(-c2cc(=O)c3ccc(F)cc3[nH]2)cc1`, “inactive”; as for `CCc1nc(C)cn1S(=O)(=O)c1cc([N+](=O)[O-])ccc1Cl`, 4.11 µM (active).
With `O=C(COC(=O)CCc1c[nH]c(=O)[nH]1)Nc1ccccc1Cl`, the Potency entry is “inactive”.
With `COc1ccccc1N1CCN(C(=O)c2c(-c3c(Cl)cccc3Cl)noc2C)CC1`, the Potency entry is “inactive”.
The result for `O=C(NN=Cc1ccc2c(c1)CCC2)c1ccccc1O` reads “inactive”; that for `Cc1ccsc1C(=O)OCC(=O)c1cc(C)n(CC2CCCO2)c1C` (configuration not stated), “inactive”; that for `O=C(O)CSc1c2c(nc3cc(C(=O)Nc4cccc(C(F)(F)F)c4)ccc13)CCCC2`, “inactive”.
As for `CCCCC(=O)Nc1ccc(C(=O)Nc2cc(C(F)(F)F)ccc2Cl)cc1`, the Potency was 16.4 µM (active).
As for `CC1(C(=O)NCc2ccccc2)CN(S(C)(=O)=O)CC(=O)N1CC(F)(F)F` (configuration not stated), the entry is “inactive”; as for `C=C1C=C(C)n2ncc(C(=O)Nc3ccccc3O)c2N1`, “inactive”.
As for `CCc1nc2ccc(C(=O)N3CCC(O)(Cc4ccccc4)CC3)cn2c1N(C)C(=O)Cc1ccccc1`, the entry is “inactive”; as for `CNc1cncc(-c2cccc(C(=O)N3CCOCC3)c2)n1`, “inactive”.
As for `CC(C)N1C(=O)c2ccccc2NC(=O)C1C(=O)NCc1cccs1` (configuration not stated), the entry is “inactive”.
Turning to `CCCC(=O)N1CCC1(C)C(=O)NCc1ccc(SC)cc1` (configuration not stated), the Potency entry was “inactive”.
Turning to `COc1ccc2[nH]c(=O)c(CN(Cc3nnnn3CCc3ccccc3)CC3CCCO3)cc2c1` (configuration not stated), the Potency entry is “inactive”.
The result for `COc1cccc(NC(=O)COC(=O)CCOc2ccccc2OC)c1` reads “inactive”; that for `Cc1cc(NC(=O)CCC(=O)N(CC(=O)NC2CCCC2)c2ccc(F)cc2)no1`, “inactive”; that for `CCN1/C(=C/C(=S)Nc2ccccc2)Sc2ccccc21`, 6.51 µM (active).
As for `CCc1ccccc1NC(=O)CSc1nnc([C@@H](NC(=O)OC(C)(C)C)C(C)CC)o1` (some centres not stated), the Potency result is “inactive”.
The result for `CN(C)CCCOc1ccc(-c2ccc3nccn3c2)cn1` reads “inactive”.
